# About 300 (9.4%) of roughly 3,200 compounds showed activity. What follows is part of a selection rich in actives, with near analogues and random picks from the rest.
# Tested on: A673/TR/shEF
# Test: cell viability (LOESS-normalised, relative to median of negative controls) (log2 ratio); higher = more viable cells (less compound effect), active = hit call of the paper (over 3 MAD below the median)
# Conditions: treatment time: 72 h
# How it was run: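 For three days, A673/TR/shEF Ewing sarcoma cells in 384-well plates (1,500 per well) were treated with library compounds at two or more concentrations or with DMSO controls, after doxycycline had been added or withheld 24 h beforehand to induce EWS-FLI1 shRNA knockdown. Viability was read by CellTiter-Glo luminescence on an Envision reader. The data were LOESS-corrected per plate, divided by the median of negative controls and log2-transformed.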
# [1] = 0.25 µM, library screen: screen1, EWS-FLI1 expression: high (no doxycycline)
# [2] = 0.25 µM, library screen: screen1, EWS-FLI1 expression: low (doxycycline-induced shRNA knockdown)
# [3] = 2.5 µM, library screen: screen1, EWS-FLI1 expression: high (no doxycycline)
# [4] = 2.5 µM, library screen: screen1, EWS-FLI1 expression: low (doxycycline-induced shRNA knockdown)
# [5] = 0.25 µM, library screen: screen2, EWS-FLI1 expression: high (no doxycycline)
# [6] = 0.25 µM, library screen: screen2, EWS-FLI1 expression: low (doxycycline-induced shRNA knockdown)
# [7] = 2.5 µM, library screen: screen2, EWS-FLI1 expression: high (no doxycycline)
# [8] = 2.5 µM, library screen: screen2, EWS-FLI1 expression: low (doxycycline-induced shRNA knockdown)
compound,measurement,setting,value
CN=C1CN(O)C(c2ccccc2)=c2cc(Cl)ccc2=N1,cell viability (log2),[1],0.0853 (inactive)
same,cell viability (log2),[2],0.0654 (inactive)
same,cell viability (log2),[3],0.0997 (inactive)
same,cell viability (log2),[4],0.0898 (inactive)
CCN1C[C@]2(C)CC[C@H](OC)[C@@]34C1[C@]1(OCO[C@@]15C[C@H](OC)[C@H]1C[C@]3(O)[C@@H]5[C@H]1OC)[C@@H](OC(C)=O)[C@H]24,cell viability (log2),[1],0.0895 (inactive)
same,cell viability (log2),[2],0.0208 (inactive)
same,cell viability (log2),[3],0.12 (inactive)
same,cell viability (log2),[4],0.0444 (inactive)
C=CCN1CC[C@]23c4c5ccc(O)c4O[C@@H]2/C(=N/N=C2\CC[C@@]4(O)C6Cc7ccc(O)c8c7[C@@]4(CCN6CC=C)[C@@H]2O8)CC[C@@]3(O)C1C5,cell viability (log2),[5],0.27 (inactive)
same,cell viability (log2),[6],0.119 (inactive)
same,cell viability (log2),[7],0.0736 (inactive)
same,cell viability (log2),[8],0.0511 (inactive)
S=C=NCc1ccccc1,cell viability (log2),[1],0.0421 (inactive)
same,cell viability (log2),[2],0.0817 (inactive)
same,cell viability (log2),[3],0.0546 (inactive)
same,cell viability (log2),[4],0.123 (inactive)
CCOP(=S)(OCC)Oc1ccc2c(C)c(Cl)c(=O)oc2c1,cell viability (log2),[1],-0.0154 (inactive)
same,cell viability (log2),[2],-0.0116 (inactive)
same,cell viability (log2),[3],0.000589 (inactive)
same,cell viability (log2),[4],-0.0198 (inactive)
COc1c2c(cc3c1OCO3)CC[N+](C)=C2,cell viability (log2),[1],0.122 (inactive)
same,cell viability (log2),[2],0.157 (inactive)
same,cell viability (log2),[3],0.0941 (inactive)
same,cell viability (log2),[4],0.18 (inactive)
COc1ccc(C(=O)OC2CCC3(C)C4CCC5[C@]6(O)C[C@H](O)[C@@]7(O)C(CN8CC(C)CCC8[C@@]7(C)O)[C@]6(O)C[C@@]53O[C@]24O)cc1OC (some centres not stated),cell viability (log2),[1],0.0564 (inactive)
same,cell viability (log2),[2],0.0531 (inactive)
same,cell viability (log2),[3],0.0896 (inactive)
same,cell viability (log2),[4],0.133 (inactive)
S=C=Nc1cccc(C2(N3CCCCC3)CCCCC2)c1,cell viability (log2),[5],0.168 (inactive)
same,cell viability (log2),[6],0.105 (inactive)
same,cell viability (log2),[7],0.16 (inactive)
same,cell viability (log2),[8],0.118 (inactive)
NCCCP(=O)(O)O,cell viability (log2),[5],0.138 (inactive)
same,cell viability (log2),[6],0.0766 (inactive)
same,cell viability (log2),[7],0.114 (inactive)
same,cell viability (log2),[8],0.116 (inactive)
O=C1C=CC(=O)c2c(O)cccc21,cell viability (log2),"0.025 µM, library screen: screen2, EWS-FLI1 expression: high (no doxycycline)",0.123 (inactive)
same,cell viability (log2),"0.025 µM, library screen: screen2, EWS-FLI1 expression: low (doxycycline-induced shRNA knockdown)",0.0947 (inactive)
same,cell viability (log2),[1],0.185 (inactive)
same,cell viability (log2),[2],0.0663 (inactive)
same,cell viability (log2),[5],0.0843 (inactive)
same,cell viability (log2),[6],0.00401 (inactive)
same,cell viability (log2),[3],0.153 (inactive)
same,cell viability (log2),[4],0.0956 (inactive)
same,cell viability (log2),[7],0.273 (inactive)
same,cell viability (log2),[8],0.125 (inactive)
same,cell viability (log2),"25 µM, library screen: screen2, EWS-FLI1 expression: high (no doxycycline)",-0.0924 (active)
same,cell viability (log2),"25 µM, library screen: screen2, EWS-FLI1 expression: low (doxycycline-induced shRNA knockdown)",-0.0926 (active)
CCCCCCC(C)(C)c1ccc([C@H]2C[C@@H](O)CC[C@H]2CCCO)c(O)c1,cell viability (log2),[5],0.0289 (inactive)
same,cell viability (log2),[6],0.103 (inactive)
same,cell viability (log2),[7],0.129 (inactive)
same,cell viability (log2),[8],0.122 (inactive)
CCc1cccc(C)c1N(C(=O)CCl)C(C)COC (configuration not stated),cell viability (log2),[1],0.0561 (inactive)
same,cell viability (log2),[2],0.0711 (inactive)
same,cell viability (log2),[3],0.0898 (inactive)
same,cell viability (log2),[4],0.0634 (inactive)
CCCC(C)(COC(N)=O)COC(=O)NC(C)C (configuration not stated),cell viability (log2),[1],0.0415 (inactive)
same,cell viability (log2),[2],0.112 (inactive)
same,cell viability (log2),[5],0.196 (inactive)
same,cell viability (log2),[6],0.0672 (inactive)
same,cell viability (log2),[3],0.137 (inactive)
same,cell viability (log2),[4],0.151 (inactive)
same,cell viability (log2),[7],-0.0715 (active)
same,cell viability (log2),[8],0.121 (inactive)
C[N+]1=Cc2cc3c(cc2CC1)OCO3,cell viability (log2),[1],0.0752 (inactive)
same,cell viability (log2),[2],0.0244 (inactive)
same,cell viability (log2),[3],0.15 (inactive)
same,cell viability (log2),[4],0.0111 (inactive)
COc1ccc([C@H]2Oc3c(I)c(OC)cc(OC)c3C[C@@H]2O)cc1OC,cell viability (log2),[1],-0.0318 (inactive)
same,cell viability (log2),[2],0.027 (inactive)
same,cell viability (log2),[3],0.0859 (inactive)
same,cell viability (log2),[4],0.059 (inactive)
N#C/C(=C\c1ccc(O)cc1)C(=O)O,cell viability (log2),[1],0.0465 (inactive)
same,cell viability (log2),[2],0.0904 (inactive)
same,cell viability (log2),[3],0.146 (inactive)
same,cell viability (log2),[4],0.0788 (inactive)
C[C@@H](N)Cc1cnc[nH]1,cell viability (log2),[5],0.0946 (inactive)
same,cell viability (log2),[6],0.0207 (inactive)
same,cell viability (log2),[7],0.146 (inactive)
same,cell viability (log2),[8],0.00233 (inactive)
OC[C@H]1O[C@@H](n2cnc3cc(Cl)c(Cl)cc32)[C@H](O)[C@@H]1O,cell viability (log2),"0.025 µM, library screen: screen1, EWS-FLI1 expression: high (no doxycycline)",0.182 (inactive)
same,cell viability (log2),"0.025 µM, library screen: screen1, EWS-FLI1 expression: low (doxycycline-induced shRNA knockdown)",-0.067 (inactive)
same,cell viability (log2),[1],0.227 (inactive)
same,cell viability (log2),[2],0.0134 (inactive)
same,cell viability (log2),[3],-0.183 (active)
same,cell viability (log2),[4],0.128 (inactive)
same,cell viability (log2),"25 µM, library screen: screen1, EWS-FLI1 expression: high (no doxycycline)",-0.16 (active)
same,cell viability (log2),"25 µM, library screen: screen1, EWS-FLI1 expression: low (doxycycline-induced shRNA knockdown)",0.0669 (inactive)
Cc1cc([C@@H]2CCCN2C)on1,cell viability (log2),[5],0.0967 (inactive)
same,cell viability (log2),[6],0.135 (inactive)
same,cell viability (log2),[7],0.0205 (inactive)
same,cell viability (log2),[8],0.0708 (inactive)
CN1CC[C@]2(CCN3CCc4c(oc5ccccc45)[C@@H]3C2)N(C)C1=O,cell viability (log2),[5],0.195 (inactive)
same,cell viability (log2),[6],0.0926 (inactive)
same,cell viability (log2),[7],0.114 (inactive)
same,cell viability (log2),[8],0.114 (inactive)
CCCCN(CC)c1c([N+](=O)[O-])cc(C(F)(F)F)cc1[N+](=O)[O-],cell viability (log2),[1],0.116 (inactive)
same,cell viability (log2),[2],0.132 (inactive)
same,cell viability (log2),[3],0.0478 (inactive)
same,cell viability (log2),[4],0.194 (inactive)
ClC1=C(Cl)C2(Cl)C3C(Cl)C=CC3C1(Cl)C2(Cl)Cl (configuration not stated),cell viability (log2),[1],0.152 (inactive)
same,cell viability (log2),[2],0.0412 (inactive)
same,cell viability (log2),[3],0.0862 (inactive)
same,cell viability (log2),[4],0.0598 (inactive)
CC(C)N1C(=O)c2ccccc2NS1(=O)=O,cell viability (log2),[1],0.113 (inactive)
same,cell viability (log2),[2],0.086 (inactive)
same,cell viability (log2),[3],0.0391 (inactive)
same,cell viability (log2),[4],0.0775 (inactive)
C/C=C(/C)C(=O)O[C@H]1C(C)=C2[C@H]([C@@H]1OC(=O)CCCCCCC)[C@@](C)(OC(C)=O)C[C@H](OC(=O)CCC)[C@@]1(O)[C@H]2OC(=O)[C@@]1(C)O,cell viability (log2),[5],-3.16 (active)
same,cell viability (log2),[6],-2.76 (active)
same,cell viability (log2),[7],-3.49 (active)
same,cell viability (log2),[8],-2.81 (active)
CN1C(=O)CN=C(c2ccccc2)c2cc(Cl)ccc21,cell viability (log2),[1],0.0871 (inactive)
same,cell viability (log2),[2],0.0866 (inactive)
same,cell viability (log2),[3],0.123 (inactive)
same,cell viability (log2),[4],0.0545 (inactive)
C[C@]12CC[C@H]3[C@@H](CCC4=CC(=O)CC[C@@]43C)[C@@H]1CC[C@@H]2O,cell viability (log2),[1],0.0751 (inactive)
same,cell viability (log2),[2],-0.0159 (inactive)
same,cell viability (log2),[3],0.0937 (inactive)
same,cell viability (log2),[4],-0.0498 (inactive)
O=c1cccc2n1CC1CC2CN2CCCCC12 (configuration not stated),cell viability (log2),[1],0.16 (inactive)
same,cell viability (log2),[2],0.0123 (inactive)
same,cell viability (log2),[3],0.153 (inactive)
same,cell viability (log2),[4],0.0958 (inactive)
NCCc1cc(O)c(O)cc1O,cell viability (log2),[1],0.0637 (inactive)
same,cell viability (log2),[2],0.155 (inactive)
same,cell viability (log2),[3],0.144 (inactive)
same,cell viability (log2),[4],0.129 (inactive)
CC(=O)OCC1=C(C(=O)O)N2C(=O)[C@@H](NC(=O)CCC[C@@H](N)C(=O)O)[C@H]2SC1,cell viability (log2),[5],0.263 (inactive)
same,cell viability (log2),[6],0.114 (inactive)
same,cell viability (log2),[7],0.155 (inactive)
same,cell viability (log2),[8],0.174 (inactive)

# — the supplement of paper PMC6089552
